Laboratory results published in PubChem BioAssay (NCATS).
Results filed as inconclusive are left out. Calls of active or inactive are those of the source. Unless noted, the call rests on the fitted dose curve; in most records, active means well fitted curve in the direction sought with a large enough effect; inconclusive means small, poorly fitted or top-dose-only effect, or another doubt; inactive means no such curve, though single readings can be large; an effect the other way counts as inactive or inconclusive.

How the values were obtained:
[1] = target: Cytochrome P450 1A2 (Homo sapiens) (UniProt P05177); assay: p450-cyp1a2 (AID 410; calls by dose curve; further: potency means the concentration at half of the fitted maximal effect;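 on activity change, negative = inhibition: -100% = full effect of reference inhibitor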)
Outline: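 20nM CYP1A2 with 100uM Luciferin-ME (at Km) in 100mM KPO4; compound preincubated 10 min, NADPH regeneration added, 60 min at room temperature. Luciferin quantified by luminescence after detection reagent; normalized to 57 uM furafylline.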

[2] = target: Glucocorticoid receptor (Homo sapiens) (UniProt P04150); assay: GR-EFC Redistribution (AID 451; calls by dose curve; further: potency means the concentration at half of the fitted maximal effect); settings: CHO-K1 GR-EFC translocation, beta-gal luminescence, 2 h
Outline: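 CHO-K1 cells stably expressing nuclear-localized β-gal enzyme acceptor and GR fused C-terminally to the enzyme donor fragment; ligand-driven nuclear translocation restores β-gal by complementation. Compounds titrated up to 46 uM final, 2 h at 37 °C; luminescence read.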

[3] = target: Mitogen-activated protein kinase 10 (Mus musculus) (UniProt Q61831); assay: JNK3 AlphaScreen Assay (AID 530; active means well fitted curve in either direction with a large enough effect, not every such curve was filed as active;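 further: kinase came from lysate of stimulated human HepG2 cells; signal reports phosphorylation of biotinylated GST-cJun 1-79 at Ser73 with 10 µM ATP; on the % scale 0 is the no-effect control and ±100 the full control effect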)
Outline: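 Inhibitors reduce antibody binding to phosphorylated biotin-cJun, lowering AlphaScreen luminescence. Lysates from HepG2 cells pre-activated by IL-1beta plus TNF-alpha supplied JNK3; compounds were titrated.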

[4] = target: Cytochrome P450 3A4 (Homo sapiens) (UniProt P08684); assay: qHTS Assay for Activators of Cytochrome P450 3A4 (AID 885); further: nearly all actives have a fitted effect of over 65% in size
Outline: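 Quantitative HTS format: compounds preincubated with 20nM human CYP3A4 and Luciferin-PPXE substrate at KM, reaction started by NADPH regeneration, stopped after 60 min, luciferase luminescence read 20 min later.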

[5] = target: Cytochrome P450 2D6 (Homo sapiens) (UniProt P10635); assay: qHTS Assay for Inhibitors and Substrates of Cytochrome P450 2D6 (AID 891); further: potency means the concentration at half of the fitted maximal effect; nearly all actives have a fitted effect of over 60% in size
Outline: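 Human CYP2D6 (5 nM) with 30 uM Luciferin-ME EGE (at Km) in 100 mM KPO4, compound preincubated 10 min, then NADPH regeneration system for 60 min at room temperature. Luciferin read by luminescence; normalized to 1.43 uM quinidine.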

[6] = target: DNA dC->dU-editing enzyme APOBEC-3G (Homo sapiens) (UniProt Q9HC16); assay: qHTS for inhibitors of Vif-A3G interactions: Validation (AID 588379); further: 0% is about no effect
Outline: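 HeLa cells stably expressing Vif and A3G-eYFP, 700 cells/well, incubated overnight at 37 deg C, then exposed to compound overnight at 37 deg C. Inhibition of Vif-mediated degradation read as increased yellow fluorescence (Ex 488/Em 500-530) by laser-scanning cytometry.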

[7] = test system: Zika virus NS2B-NS3 protease; assay: Primary screen GU AMC qHTS for Zika virus inhibitors (AID 1347154); further: nearly all actives have a fitted effect of over 70% in size;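 on activity change, negative = inhibition: 0% = no-inhibitor control and -100% = no-enzyme control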
Outline: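 Unlinked Zika NS2B hydrophilic domain/NS3 protease domain noncovalent complex (25 nM final) in 10 mM Tris-HCl pH 8.0, 0.01% Tween 20, with AMC peptide substrate. Fluorescence (ex 340, em 450 nm) change over 15 min, room temperature; percent inhibition fitted to 4-parameter Hill equation.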

[8] = Counterscreen qHTS for small molecule stabilizers of the endoplasmic reticulum resident proteome: GLuc-NoTag assay (AID 1508627);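 further: SH-SY5Y cells given compound then 100 nM thapsigargin to empty ER calcium; 0% = thapsigargin alone and -100% = DMSO vehicle control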
Outline: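 SH-SY5Y cells stably expressing constitutively secreted GLuc (no SERCaMP tag) were pre-incubated 5 h, treated with compound for 19 h, then 100 nM thapsigargin for 4 h at 37C; medium GLuc read by coelenterazine luminescence.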

[9] = Confirmatory qHTS for small molecule stabilizers of the endoplasmic reticulum resident proteome: Secreted ER Calcium Modulated Protein (SERCaMP) assay (AID 1508628); further: potency means the concentration at half of the fitted maximal effect; nearly all actives have a fitted effect of over 40% in size
Outline: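 SH-SY5Y cells stably expressing GLuc-SERCaMP, treated 16 h with compound (primary 1.53, 7.67, 38.3 uM; confirmation 11 concentrations, up to 76.6 uM), then 100 nM thapsigargin for 4 h. Secreted Gaussia luciferase in medium read by coelenterazine luminescence.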

[10] = target: Glucocorticoid receptor (Homo sapiens) (UniProt P04150); assay: GR-GFP Redistribution (AID 450;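 active means compounds whose dose series gives a full or clear partial fitted curve of increased nuclear translocation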; further: potency means the concentration at half of the fitted maximal effect); settings: U2OS GR-GFP nuclear translocation, laser cytometry, 2 h
[11] = target: Cytochrome P450 2C9 (Homo sapiens) (UniProt P11712); assay: qHTS Assay for Inhibitors and Substrates of Cytochrome P450 2C9 (AID 883); further: potency means the concentration at half of the fitted maximal effect; nearly all actives have a fitted effect of over 60% in size
Outline: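 CYP2C9 deoxyluciferin hydroxylation, 37C, 60 min with NADPH regeneration; 10nM enzyme, 100uM Luciferin-H (KM). Glo detection reagent stopped reaction; luminescence normalized to sulphaphenazole (57uM) full inhibition.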

[12] = target: Cytochrome P450 3A4 (Homo sapiens) (UniProt P08684); assay: qHTS Assay for Inhibitors and Substrates of Cytochrome P450 3A4 (AID 884); further: potency means the concentration at half of the fitted maximal effect; nearly all actives have a fitted effect of over 50% in size
Outline: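 20 nM human CYP3A4 with 25 uM Luciferin-PPXE (at KM) in 200 mM KPO4, preincubated 10 min with compound; NADPH regeneration started a 60 min RT reaction. Luciferin detected by luminescence, normalized to 57 uM ketoconazole as full inhibition.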

[13] = target: Cytochrome P450 2C19 (Homo sapiens) (UniProt P33261); assay: qHTS Assay for Inhibitors and Substrates of Cytochrome P450 2C19 (AID 899); further: potency means the concentration at half of the fitted maximal effect; nearly all actives have a fitted effect of over 60% in size
Outline: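 In 50mM KPO4, the reaction held 5nM enzyme and KM-level (10uM) Luciferin-H EGE; it ran 60 min at 37C after NADPH regeneration and a 10 min compound preincubation. Luminescence values were scaled to 57uM ketoconazole as complete inhibition.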

[14] = qHTS Assay for Lipid Storage Modulators (AID 1519; calls by dose curve; on activity change, negative = inhibition: on the % scale 0 is the no-effect control and ±100 the full control effect); settings: Drosophila S3 cells, BODIPY lipid droplet/cell ratio, laser cytometry, cells loaded with oleic acid
Outline: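 Cells seeded at 5,000 per well were treated with compounds over a concentration series and loaded with oleic acid (400 uM, as added). Lipid droplet fluorescence (488 nm excitation, 500-530 nm channel) was read by laser-scanning cytometry and normalized to 20 uM Triacsin C.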

[15] = target: Ubiquitin carboxyl-terminal hydrolase 1 (Homo sapiens) (UniProt O94782); assay: Inhibitors of USP1/UAF1: Pilot qHTS (AID 504865);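 further: rhodamine fluorescence freed from ubiquitin-rhodamine substrate followed over time; top concentration of the series differs between compounds; on the % scale 0 is the no-effect control and ±100 the full control effect; nearly all actives have a fitted effect of over 35% in size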
Outline: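 USP1/UAF1 complex (1nM) preincubated with compound 15 min at room temperature, then Ub-Rho substrate (150nM final) added. Fluorescence read kinetically at 480/540 nm, 6 reads every 60 seconds. Buffer: 50mM HEPES pH 7.8, 0.5mM EDTA, 0.1 mg/ml BSA, 1mM TCEP, 0.01% Tween-20.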

[16] = target: Calcium and integrin-binding protein 1 (Homo sapiens) (UniProt Q99828); assay: Primary qHTS for Identification of Calcium Integrin Binding Protein 1 (CIB1) Competitor (AID 1508620)
Outline: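 Fluorescence polarization competition: CIB1-GST (1 uM final) preincubated with compound 15 min at room temperature, then FITC-labeled alphaIIb peptide (100 nM final) added for another 15 min. Polarization read at Ex 480/Em 540.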

[17] = target: Cytochrome P450 3A4 (Homo sapiens) (UniProt P08684); assay: Cytochrome P450 family 3 subfamily A member 4 (CYP3A4) small molecule antagonists: luciferase qHTS assay (AID 1645841; active means well fitted curve in the direction sought with a large enough effect in the repeat runs; an effect the other way counts as inactive or inconclusive; further: nearly all actives have a fitted effect of over 45% in size)
Outline: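 P450-Glo CYP3A4 enzyme with proluciferin substrate was preincubated with DMSO-dissolved compounds for 10 min at room temperature. NADPH regeneration solution started a 1 h reaction. Detection reagent stopped it, and luminescence was read after 20 min.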

[18] = target: Cytochrome P450 2C9 (Homo sapiens) (UniProt P11712); assay: Cytochrome P450 family 2 subfamily C member 9 (CYP2C9) small molecule antagonists: luciferase qHTS assay (AID 1645842; active means well fitted curve in the direction sought with a large enough effect in the repeat runs; an effect the other way counts as inactive or inconclusive; further: nearly all actives have a fitted effect of over 55% in size)
Outline: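 Luminescence, after 20 min with luciferin detection reagent, reflected CYP2C9 turnover during a 1 h NADPH-driven reaction at 37C. Enzyme-substrate mix contained 0.4% bovine serum albumin and was preincubated with compound 10 min at room temperature.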

[19] = Primary qHTS for inhibitors of nuclear receptor binding SET domain protein 2 (NSD2) in an isogenic RCH-ACV NSD2 p.E1099K mutant (9B) (AID 1645876); further: on the % scale 0 is the no-effect control and ±100 the full control effect; nearly all actives have a fitted effect of over 70% in size
[20] = Primary qHTS for inhibitors of nuclear receptor binding SET domain protein 2 (NSD2) in an RCH-ACV wild type WT cells (2C) (AID 1645877); further: nearly all actives have a fitted effect of over 70% in size
[21] = target: Glutathione peroxidase 1 (Homo sapiens) (UniProt P07203); assay: Primary qHTS Assay for Inhibitors of Recombinant Selenoprotein Glutathione Peroxidase 1 (GPX1) (AID 1845191); further: on the % scale 0 is the no-effect control and ±100 the full control effect; nearly all actives have a fitted effect of over 65% in size
Outline: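 Recombinant GPX1 (10 nM final) was preincubated with compound for 30 min at room temperature, then reacted with 1 mM GSH, 0.5 mM CHP, 0.5 mM NADPH and 100 nM glutathione reductase; NADPH fluorescence (340/450 nm) was read at 0 and 15 min.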

[22] = target: Phospholipid hydroperoxide glutathione peroxidase GPX4 (Homo sapiens) (UniProt P36969); assay: Primary qHTS Assay for Inhibitors of Recombinant Selenoprotein Glutathione Peroxidase 4 (GPX4) (AID 1845192); settings: outcome: dose series up to 50 µM unless noted; further: nearly all actives have a fitted effect of over 65% in size
Outline: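 GR-coupled readout: 100 nM GR, 1 mM GSH, 0.5 mM NADPH; NADPH fluorescence (ex 340/em 450 nm) read at t=0 and after 15 min RT. GPX4 200 nM, preincubated 30 min with compound; substrate 0.5 mM CHP.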

Chain of Glucocorticoid receptor (Homo sapiens) (P04150 whole entry, looked up, the tested form may be a part): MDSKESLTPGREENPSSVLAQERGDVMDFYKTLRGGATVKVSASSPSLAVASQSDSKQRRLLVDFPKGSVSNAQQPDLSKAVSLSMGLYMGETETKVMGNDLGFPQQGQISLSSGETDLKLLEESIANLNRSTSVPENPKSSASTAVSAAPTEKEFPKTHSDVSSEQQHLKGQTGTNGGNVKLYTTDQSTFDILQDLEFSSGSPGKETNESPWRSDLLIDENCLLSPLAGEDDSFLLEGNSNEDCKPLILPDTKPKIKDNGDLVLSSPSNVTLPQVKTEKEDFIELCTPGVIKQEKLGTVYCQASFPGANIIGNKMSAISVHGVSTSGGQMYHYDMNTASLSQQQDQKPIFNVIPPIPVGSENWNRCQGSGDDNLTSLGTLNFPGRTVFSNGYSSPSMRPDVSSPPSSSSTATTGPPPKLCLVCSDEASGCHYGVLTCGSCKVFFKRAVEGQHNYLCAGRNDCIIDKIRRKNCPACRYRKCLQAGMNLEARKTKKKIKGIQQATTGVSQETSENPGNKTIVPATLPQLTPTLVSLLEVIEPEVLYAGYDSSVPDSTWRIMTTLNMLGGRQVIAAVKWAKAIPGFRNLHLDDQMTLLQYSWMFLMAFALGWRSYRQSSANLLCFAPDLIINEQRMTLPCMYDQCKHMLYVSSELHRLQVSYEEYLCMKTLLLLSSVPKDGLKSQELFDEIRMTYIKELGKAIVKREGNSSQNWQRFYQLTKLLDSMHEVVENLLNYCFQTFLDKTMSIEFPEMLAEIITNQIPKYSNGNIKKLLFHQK
Chain of Cytochrome P450 3A4 (Homo sapiens) (P08684 whole entry, looked up): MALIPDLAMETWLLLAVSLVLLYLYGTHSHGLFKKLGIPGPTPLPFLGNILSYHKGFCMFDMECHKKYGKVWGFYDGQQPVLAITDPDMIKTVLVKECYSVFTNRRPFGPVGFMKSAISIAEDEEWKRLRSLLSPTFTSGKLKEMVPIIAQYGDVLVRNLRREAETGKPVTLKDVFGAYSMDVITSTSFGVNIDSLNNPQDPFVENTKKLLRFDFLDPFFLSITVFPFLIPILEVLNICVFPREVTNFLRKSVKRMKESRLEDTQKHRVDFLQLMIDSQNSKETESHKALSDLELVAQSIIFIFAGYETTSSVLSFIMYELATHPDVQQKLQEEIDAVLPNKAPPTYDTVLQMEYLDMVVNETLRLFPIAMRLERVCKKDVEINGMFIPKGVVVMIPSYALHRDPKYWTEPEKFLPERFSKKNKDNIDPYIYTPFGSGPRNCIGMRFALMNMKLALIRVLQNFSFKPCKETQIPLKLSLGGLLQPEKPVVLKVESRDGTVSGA
Chain of DNA dC->dU-editing enzyme APOBEC-3G (Homo sapiens) (Q9HC16 whole entry, looked up): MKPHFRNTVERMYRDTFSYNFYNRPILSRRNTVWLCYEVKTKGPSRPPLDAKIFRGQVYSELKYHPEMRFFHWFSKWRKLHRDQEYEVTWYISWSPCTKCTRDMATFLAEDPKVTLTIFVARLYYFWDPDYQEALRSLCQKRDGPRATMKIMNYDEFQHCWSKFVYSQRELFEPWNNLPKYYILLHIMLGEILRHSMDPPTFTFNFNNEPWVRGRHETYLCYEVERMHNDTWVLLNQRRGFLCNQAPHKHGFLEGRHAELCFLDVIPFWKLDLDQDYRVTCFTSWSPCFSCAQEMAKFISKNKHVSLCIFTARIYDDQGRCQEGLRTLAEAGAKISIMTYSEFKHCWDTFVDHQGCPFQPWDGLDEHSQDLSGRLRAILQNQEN
Chain of Cytochrome P450 1A2 (Homo sapiens) (P05177 whole entry, looked up): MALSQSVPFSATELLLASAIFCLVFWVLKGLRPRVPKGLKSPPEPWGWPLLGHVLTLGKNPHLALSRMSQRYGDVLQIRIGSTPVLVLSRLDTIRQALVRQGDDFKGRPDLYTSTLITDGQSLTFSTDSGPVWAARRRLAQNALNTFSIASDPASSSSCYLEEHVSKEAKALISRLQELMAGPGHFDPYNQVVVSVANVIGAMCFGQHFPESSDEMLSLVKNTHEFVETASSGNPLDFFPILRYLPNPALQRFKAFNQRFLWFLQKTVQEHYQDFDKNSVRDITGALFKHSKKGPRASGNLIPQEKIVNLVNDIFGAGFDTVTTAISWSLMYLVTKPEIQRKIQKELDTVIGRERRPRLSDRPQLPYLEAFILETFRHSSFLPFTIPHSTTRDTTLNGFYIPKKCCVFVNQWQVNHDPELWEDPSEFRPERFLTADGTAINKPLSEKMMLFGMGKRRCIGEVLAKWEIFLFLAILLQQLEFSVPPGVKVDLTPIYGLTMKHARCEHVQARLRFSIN
Chain of Cytochrome P450 2C9 (Homo sapiens) (P11712 whole entry, looked up): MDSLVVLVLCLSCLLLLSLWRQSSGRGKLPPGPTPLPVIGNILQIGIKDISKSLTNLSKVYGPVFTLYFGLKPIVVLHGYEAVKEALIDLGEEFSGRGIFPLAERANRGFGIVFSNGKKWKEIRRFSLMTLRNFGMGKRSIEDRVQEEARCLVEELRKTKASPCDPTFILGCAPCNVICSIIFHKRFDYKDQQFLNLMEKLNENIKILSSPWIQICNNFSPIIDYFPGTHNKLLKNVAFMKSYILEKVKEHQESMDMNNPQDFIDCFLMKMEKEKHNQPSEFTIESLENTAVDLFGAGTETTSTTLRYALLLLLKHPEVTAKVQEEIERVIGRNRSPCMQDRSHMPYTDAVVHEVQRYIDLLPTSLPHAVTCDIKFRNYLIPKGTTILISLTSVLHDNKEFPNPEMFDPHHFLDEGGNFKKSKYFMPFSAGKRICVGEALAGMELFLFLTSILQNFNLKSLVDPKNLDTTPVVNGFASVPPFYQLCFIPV
Chain of Glutathione peroxidase 1 (Homo sapiens) (P07203 whole entry, looked up): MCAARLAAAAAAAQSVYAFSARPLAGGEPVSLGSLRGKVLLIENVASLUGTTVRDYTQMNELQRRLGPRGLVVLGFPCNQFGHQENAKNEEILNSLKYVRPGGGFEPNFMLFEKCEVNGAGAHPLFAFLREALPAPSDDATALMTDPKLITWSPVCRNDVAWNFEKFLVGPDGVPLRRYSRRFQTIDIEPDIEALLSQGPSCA
Chain of Cytochrome P450 2D6 (Homo sapiens) (P10635 whole entry, looked up): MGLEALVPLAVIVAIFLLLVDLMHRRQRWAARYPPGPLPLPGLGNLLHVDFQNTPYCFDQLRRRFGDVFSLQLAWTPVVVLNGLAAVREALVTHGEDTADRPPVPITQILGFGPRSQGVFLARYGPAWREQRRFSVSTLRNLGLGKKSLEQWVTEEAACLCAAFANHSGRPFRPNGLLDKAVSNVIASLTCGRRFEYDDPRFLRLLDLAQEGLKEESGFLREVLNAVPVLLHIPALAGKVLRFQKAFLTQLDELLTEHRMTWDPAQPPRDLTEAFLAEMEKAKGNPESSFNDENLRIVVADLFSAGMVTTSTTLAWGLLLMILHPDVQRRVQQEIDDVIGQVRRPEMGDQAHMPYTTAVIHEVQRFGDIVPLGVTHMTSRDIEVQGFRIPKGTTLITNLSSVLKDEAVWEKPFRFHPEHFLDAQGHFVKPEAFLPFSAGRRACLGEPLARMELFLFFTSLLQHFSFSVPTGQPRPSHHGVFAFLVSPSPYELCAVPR
Chain of Cytochrome P450 2C19 (Homo sapiens) (P33261 whole entry, looked up): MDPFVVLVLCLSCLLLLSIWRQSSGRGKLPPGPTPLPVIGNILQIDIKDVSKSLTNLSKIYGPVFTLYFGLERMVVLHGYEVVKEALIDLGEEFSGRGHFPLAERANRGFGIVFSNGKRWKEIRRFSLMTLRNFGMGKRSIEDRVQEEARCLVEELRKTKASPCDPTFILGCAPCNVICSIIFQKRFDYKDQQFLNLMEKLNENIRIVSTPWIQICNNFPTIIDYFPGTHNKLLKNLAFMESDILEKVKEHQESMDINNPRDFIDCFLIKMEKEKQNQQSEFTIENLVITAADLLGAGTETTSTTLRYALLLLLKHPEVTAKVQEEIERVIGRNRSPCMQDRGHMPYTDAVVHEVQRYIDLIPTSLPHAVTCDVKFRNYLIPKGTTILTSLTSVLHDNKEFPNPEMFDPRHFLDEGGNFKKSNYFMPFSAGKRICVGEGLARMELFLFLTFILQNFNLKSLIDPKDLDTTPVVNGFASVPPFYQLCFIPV
Chain of Calcium and integrin-binding protein 1 (Homo sapiens) (Q99828 whole entry, looked up): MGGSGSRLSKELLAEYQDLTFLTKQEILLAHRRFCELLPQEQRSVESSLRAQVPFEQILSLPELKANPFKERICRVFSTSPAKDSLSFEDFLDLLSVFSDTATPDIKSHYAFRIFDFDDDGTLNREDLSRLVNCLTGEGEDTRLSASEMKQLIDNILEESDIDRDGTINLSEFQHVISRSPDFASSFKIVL
Chain of Phospholipid hydroperoxide glutathione peroxidase GPX4 (Homo sapiens) (P36969 whole entry, looked up): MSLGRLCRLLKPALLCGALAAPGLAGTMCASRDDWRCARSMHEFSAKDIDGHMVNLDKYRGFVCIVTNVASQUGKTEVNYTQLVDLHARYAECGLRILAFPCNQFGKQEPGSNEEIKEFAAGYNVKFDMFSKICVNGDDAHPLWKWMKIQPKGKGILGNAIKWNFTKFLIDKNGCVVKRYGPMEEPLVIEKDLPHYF

COc1ccc(Cl)cc1N=Nc1ncc[nH]1
active: Potency [1] 0.631 µM | Potency [5] 2.51 µM | Potency [9] 35.5 µM
inactive: Potency [2] > 46 µM | Potency [3] | Potency [4] | Potency [6] | Potency [7] | Potency [8]

C=C[C@@]1(C)CC(=O)[C@@]2(O)[C@@]3(C)[C@@H](O)CCC(C)(C)[C@@H]3[C@H](OC(=O)CCN(C)C)[C@H](OC(C)=O)[C@@]2(C)O1
active: Potency [11] 0.126 µM | Potency [12] 2.51 µM | Potency [13] 0.251 µM | Potency [9] 14.1 µM
-14.6%: max response ([14]; measured here: cell count channel max response)
inactive: Potency [1] | Potency [10] > 46 µM | Potency [2] > 46 µM | Potency [4] | activity change, negative = inhibition ([14]; at 57.5 µM (top of the series)) -1.7% | Potency [15] | Potency [6] | Potency [7] | Potency [8]
-17.4%: max response ([14]; measured here: lipid channel max response)

CC(C)N1CCN(c2ccc(C(=O)c3c(-c4ccc(O)cc4)sc4cc(O)ccc34)cc2)CC1
inactive: Potency [7] | Potency [8]

CCCCN=C(N)NC(=N)N
inactive: outcome [7] | outcome [16] | outcome [17] | outcome [18] | Potency [19] | Potency [20] | Potency [21] | outcome [22] inactive [setting not given]
